Screening results as filed in PubChem.
Shiga inhibitor: Shiga toxin inhibition; inhibition, % at 38.7 µM; Vero cells, Shiga toxin protein synthesis inhibition reporter; AID 2315; actives 9.2% (n = 290,000); in the data active = inhibition mostly above about 28%, no sharp cut-off; inactive = mostly below about 43%; note: 0% is about no effect
NS1 inh: blocks influenza NS1 protein function. actives 0.4% (n = 270,000). Potency, µM (top dose mostly 46.1 µM), for the others: at the highest dose activity, positive = more growth; calls by dose curve; note: potency is the fitted concentration of half-maximal effect; actives are rising curves; nearly all actives have a fitted effect of over 50% in size
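In this qHTS, NS1 from influenza A is expressed in budding yeast, where it slows growth. Cells are switched from glucose to 2% galactose medium (pH 6.0, -URA), treated with compound, and growth recovery is read at OD600.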
Pf growth 48h: P. falciparum growth inhibition at 48 hours (one generation); P. falciparum luciferase growth in erythrocytes, 48 h; Potency, µM (highest dose often 28.7 µM), inactives show top-dose activity change, negative = inhibition, actives largely listed as inhibitors; actives 5.9% (n = 310,000); AID 504832; note: potency is the fitted concentration of half-maximal effect; % is set by controls: 0 for no effect and ±100 for the full control effect
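Firefly luciferase activity from engineered P. falciparum reports growth; inhibitors lower the luminescent signal. Cultures contained 2% hematocrit erythrocytes at 0.1% final parasitemia.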
Pf growth 96h: inhibits malaria parasite growth, 96 h. AID 504834. P. falciparum luciferase reporter growth, 96 h. actives 6.9% (n = 320,000). Potency, µM (doses to about 28.7 µM), inactives show top-dose activity change, negative = inhibition, usual class: inhibitors; note: potency is the fitted concentration of half-maximal effect; % is set by controls: 0 for no effect and ±100 for the full control effect
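Plates of compound plus infected erythrocytes (2% hematocrit, 0.05% parasitemia final) incubate 96 hours, 37 C, 5% CO2. Detection reagent added; reduced luminescence from the parasites' luciferase reporter flags inhibition.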
CHX counter: affects cycloheximide protein synthesis inhibition readout, counter-screen; actives 12% (n = 300,000); AID 2314; max response, %; cell reporter, cycloheximide protein synthesis inhibition counterscreen; in the data active = max response mostly above about 13%, no sharp cut-off; inactive = mostly below about 14%; note: read at 38.3 µM for the half of the compounds with a filed dose; 0% is about no effect
Sm TGR block: S. mansoni TGR enzyme inhibition; Q962Y6; purified TGR, DTNB reduction, TNB absorbance 405 nm; Potency, µM (highest dose often 114 µM), for the others: at the highest dose activity change, negative = inhibition, actives largely listed as inhibitors; actives 3% (n = 360,000); note: potency is the fitted concentration of half-maximal effect; % is set by controls: 0 for no effect and ±100 for the full control effect; nearly all actives have a fitted effect of over 60% in size
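First, TGR (20 nM dispensed) and NADPH were mixed with compound. Second, a 15 min room-temperature incubation followed. Third, further NADPH and then DTNB were added to start the reaction. Finally, TNB absorbance was monitored kinetically.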
An asterisk follows results filed as active; u = inconclusive; x = not tested or not shown; [ ] = another dose, or the depositor's remark. A selection: hits, their analogues and other compounds. The true share with any hit is near 21%. Unless noted, calls come from the whole dose curve; as a rule, active = well fitted curve in the direction sought with a large enough effect; inconclusive = small, poorly fitted or top-dose-only effect, or another doubt; inactive = no such curve, though single readings can be large; an effect the other way counts as inactive or inconclusive.

SMILES | Shiga inhibitor | NS1 inh | Pf growth 48h | Pf growth 96h | CHX counter | Sm TGR block
CCOC(=O)C1=C(C)OC(N)=C(C#N)C1c1cc2ccccc2nc1N1CCCCC1 (centres undefined) | -10.8 | 1.4% | -12.4% | 1.31µM* | -2.2 | -0.9%
Cn1c(=O)n(CC(=O)NCC2CCCO2)c(=O)c2c3c(sc21)COC(C)(C)C3 (centres undefined) | 17.3 | 4.2% | 6.2% | 28.3% | -3.7 | -4.5%
CC(C)COc1ccc(-c2cc(C(=O)NN)[nH]n2)cc1 | 85.6 | 14.5% | -10.3% | u | 26.7* | -5.5%
CNCCC=C1c2ccccc2CCc2ccccc21 | -2.6 | -6.3% | 10.7µM* | 9.53µM* | -3.4 | -15.8%
N#Cc1sc2nc(N3CCCCC3)c3c(c2c1N)CCCC3 | -8.5 | 0.6% | 5.22µM* | u | -0.7 | 0.0%
O=C(CCCOc1ccccc1)N1CCN(c2ccccn2)CC1 | 114.9* | -14.5% | 175.6% | u | 26.8* | 5.2%
COc1ccc(/C=C2/C(=O)NC(=O)N(C3CCCCC3)C2=O)cc1CSc1ccccn1 | -2.2 | 1.9% | -5.8% | 0.0% | -1.7 | 35.5µM*
O=C(Nc1ccc(N2CCCCC2)cc1)c1ccccc1 | 88.4* | 0.2% | -69.6% | x | 22.5 | 3.7%
O=C(NCc1ccncc1)C(=O)N/N=C/c1ccc(OCc2ccccc2)cc1 | -8.6 | 1.7% | 5.8% | 148.1% | 7.5 | 11.6%
CCCCCCCNC(=O)C1(CC2CC(c3ccc(Cl)cc3)=NO2)CCNCC1 (centres undefined) | -1.9 | 15.1% | -77.3% | 6.57µM* | 0.3 | 39.8µM*
O=C(Nc1nnc(S(=O)(=O)N2CCCc3ccccc32)s1)c1ccccc1Br | x | x | x | x | x | 0.8%
CCOC(=O)COc1ccc(C)cc1C(=O)c1ccn2nc(-c3ccc(C)cc3)cc2n1 | x | x | x | x | x | 1.1%
CCCCC(=O)Nc1ccc2c(c1)nc1n2CCN(CCOC)C1 | -4.7 | 2.7% | -10.4% | -15.9% | -0.3 | -11.3%
NC1=NC(=O)/C(=C/c2cccc(-c3ccc(S(N)(=O)=O)cc3)c2)S1 | -10.5 | 6.4% | 38.9% | 83.1% | -0.9 | 10µM*
O=C(NCCCN1CCN(c2ccc(F)cc2)CC1)c1cccc(N2CCCC2=O)c1 | -5.4 | -2.1% | 11.7µM* | x | 0.3 | 6.8%
CC1CCCCN1CCCNC(=O)Cn1ncc2c3ccccc3n(Cc3ccccc3F)c2c1=O (centres undefined) | x | x | x | x | x | 14.4%
Cc1ccnc2nc(C(=O)Nc3cc(Cl)ccc3N3CCOCC3)nn12 | -8.8 | 4.4% | 0.147µM* | 0.233µM* | 0.0 | 10.4%
CCN(CCCNC(=O)c1nn(-c2ccc(C)cc2)c(=O)c2c1c1ccccc1n2C)c1cccc(C)c1 | x | x | x | x | x | 9.0%
Cc1ccc(Nc2nc(Cl)nc(NC3CCCCC3)n2)cc1 | 62.4* | -3.6% | 36.5% | 20.7% | 25.0* | -2.2%
CCOc1ccc(C(=O)Nc2cccc([N+](=O)[O-])c2)cc1Br | 16.5 | 15.1% | u | u | 19.5* | -3.6%
COc1ccc(CCNC(=O)C2c3ccccc3C(=O)N2CCC(C)C)cc1OC (centres undefined) | 4.3 | -0.7% | -11.7% | 8.28µM* | 5.7 | -1.4%
CC(C)[C@H]1CN=C2N(CCNC(=O)CCC3CCCCC3)[C@H](Cc3ccc(O)cc3)CN21 | 10.7 | -1.0% | 9.28µM* | u | -0.3 | 7.94µM*
Cc1ccc(CNc2nc3c(S(=O)(=O)c4ccccc4)nnn3c3ccsc23)cc1 | x | x | x | x | x | -0.1%
CC1Cc2ccccc2N1C(=O)CSc1nc(-c2ccccc2)cs1 (centres undefined) | 20.9 | 18.3% | u | 10.4µM* | 8.3 | -2.2%
CSc1nc2sc(-c3ccccc3)cc2c(=O)n1N | 48.2 | -0.5% | 99.2% | 354.4% | 22.0* | -5.6%
SMILES | Shiga inhibitor | NS1 inh | Pf growth 48h | Pf growth 96h | CHX counter | Sm TGR block
COc1cccc(CC(=O)Nc2ccc3nc(Nc4cccc(C(F)(F)F)c4)cc(C)c3c2)c1 | x | x | x | x | x | 6.2%
CC1N=C2c3ccccc3N=C(SCC(=O)NCCc3ccccc3)N2C1=O (centres undefined) | x | x | x | x | x | 6.1%
Cc1ccc(CNCC(=O)Nc2ccc(C)cc2Br)cc1 | -11.4 | x | 17.1% | 23.1% | 16.8 | 0.6%
CCN1C(=O)N(C(C)=O)C2C1N(C(C)=O)C(=O)N2C(C)=O (centres undefined) | -6.4 | 1.6% | 0.5% | 60.5% | -6.9 | x
COc1ccc2nc(C)cc(N/N=C/c3ccccc3)c2c1 | x | x | 0.147µM* | 0.147µM* | x | -0.7%
COCCn1c(C)cc(C(=O)CN2CCCCC2)c1C | 19.6 | x | -6.6% | 14.0% | 13.3 | -23.0%
CC1CCN(S(=O)(=O)c2ccc3c(c2)N(CC(=O)NC(C)c2ccccc2)C(=O)CS3)CC1 (centres undefined) | x | x | x | x | x | -1.8%
COCCN1C(=O)N[C@@H](c2ccc(Br)cc2)C(C(=O)OC)=C1C | -17.3 | -5.5% | -21.9% | u | -2.8 | 0.3%
C/C(=N/NC(=O)c1ccccn1)c1ccco1 | 22.9 | 0.1% | 244.3% | 333.9% | 3.4 | -29.3%
COCCNC(=O)c1ccc(-n2c(-c3ccccc3)cc3c2CCCCC3)cc1 | x | x | x | x | x | 29.6%
CCOC(=O)c1sc(-c2ccc(F)cc2)cc1NC(=O)Nc1ccccc1OC | -10.4 | 2.2% | u | 8.28µM* | -4.1 | 3.8%
CC(C)c1ccc(-c2nnn(CCC#N)n2)cc1 | 72.2* | -2.1% | 56.4% | 32.2% | 26.7* | x
O=C(CN1C(=O)COc2ccc(S(=O)(=O)N3CCOCC3)cc21)Nc1ccc(F)c(Cl)c1 | x | x | x | x | x | 0.6%
COc1ccc(C2CC(c3cccs3)=NN2C(=O)CCC(=O)O)cc1 (centres undefined) | x | 15.4% | 20.8% | u | -2.1 | -35.3%
C=CCNC(=O)c1cc2c(=O)n3ccccc3nc2s1 | 72.3* | -1.3% | 126.4% | 20.7% | 33.7* | -21.4%
CCCOc1ccc(C2C(C(=O)c3ccc(C)o3)=C(O)C(=O)N2CCN2CCOCC2)cc1OC (centres undefined) | -13.6 | 7.2% | 41.0% | u | 1.4 | 39.8µM*
CCC(=O)c1ccc(OCc2ccc(C(=O)OC)cc2)cc1 | 100.1* | 11.7% | 289.8% | -14.2% | 113.0* | 5.9%
Cc1cc(C)c(S(=O)(=O)Nc2ccc(-c3ccc(N4CCC(C)CC4)nn3)cc2)cc1C | x | x | x | x | x | -7.4%
COc1cc(C(=O)Nc2ccc(S(=O)(=O)Nc3cnc4ccccc4n3)cc2)cc(OC)c1OC | -17.5 | u | u | 11.7µM* | -0.9 | -8.0%
COc1ccc(C(=O)Nc2ccc(C(=O)N3CCCCC3)cc2)cc1OC | 33.5 | -8.1% | 30.2% | 17.3% | 11.1 | 6.4%
COc1ccc(CCNC(=O)c2ccc(=O)[nH]c2)cc1OC | -1.1 | 4.1% | x | -3.6% | -0.1 | -8.7%
COc1ccc(/C=N/NC(=O)c2ccc3c(c2)OCO3)c(C(=O)O)c1OC | 24.5 | 24.9% | 14.9% | -13.2% | 11.2* | 1.9%
Cc1cccn2c(=O)c3cc(C(=O)NC4CCCCCC4)sc3nc12 | 21.2 | 6.0% | u | u | -5.0 | 35.5µM*
CC(=O)c1cccc(NC(=O)Nc2ccc3c(c2)CCC3)c1 | 40.7* | -2.5% | 36.9% | 28.5% | 35.2* | 51.3%
COc1ccc(-c2nc(C#N)c(NCCCN(C)C)o2)cc1OC | -0.5 | 8.3% | -7.6% | -4.5% | 9.7 | 0.3%
CC(NC(=O)[C@H](NC(=O)[C@@H]1Cc2ccccc2CN1)c1ccccc1)c1ccccc1 (some centres undefined) | 13.9 | 24.4% | 0.0% | u | 7.2 | 1.2%
